Screening data as filed in PubChem.
Only some compounds are listed: those with a hit (about 1.4% of all), similar ones and a draw of the others.
Mtb MenB inh: inhibitors of Mycobacterium tuberculosis MenB enzyme; AID 540299; 100,000 tested, 0.43% active; P9WNP5; MenB enzyme assay, absorbance read-out; inhibition, % (test concentration not listed); in the data active means inhibition above about 21%, passing the limit was not always enough
AID504770: E. coli YBA685 growth inhibition, screen for V. cholerae RctB inhibitors; z-score (no concentration beside the values); AID 504770; 130,000 tested, 0.27% active; E. coli YBA685 rctB-dependent plasmid, OD600 growth, 3 h; stronger effect = lower value; in the data active means z-score below about -2, passing the limit was not always enough
MbtI inh: blocks the Mycobacterium tuberculosis siderophore enzyme MbtI. purified MbtI enzyme, fluorescence intensity read-out. inhibition, % (no concentration beside the values). 100,000 tested, 0.89% active; in the data active means inhibition mostly above about 56%, no sharp cut-off; inactive means mostly below about 77%
Target sequence (P9WFX0 whole entry, looked up): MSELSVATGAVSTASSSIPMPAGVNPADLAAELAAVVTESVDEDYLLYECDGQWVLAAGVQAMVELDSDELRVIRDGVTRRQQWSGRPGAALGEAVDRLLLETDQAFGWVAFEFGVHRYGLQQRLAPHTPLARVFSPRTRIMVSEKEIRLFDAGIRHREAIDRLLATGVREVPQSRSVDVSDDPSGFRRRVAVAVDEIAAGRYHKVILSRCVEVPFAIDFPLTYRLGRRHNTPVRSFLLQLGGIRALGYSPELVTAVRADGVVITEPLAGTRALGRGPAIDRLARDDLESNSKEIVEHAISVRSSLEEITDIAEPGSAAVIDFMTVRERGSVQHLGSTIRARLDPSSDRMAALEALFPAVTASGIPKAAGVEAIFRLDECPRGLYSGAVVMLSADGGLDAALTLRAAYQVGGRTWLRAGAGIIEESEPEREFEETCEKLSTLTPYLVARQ
Polio RdRp inh: poliovirus RNA polymerase inhibition | poliovirus polymerase elongation, fluorescence polarization; stronger effect = lower value | % elongation, % (compound at 16.7 µg/mL) | 150,000 tested, 0.66% active; in the data active means % elongation below about 90%
* hit, by the source's call; i = inactive; x = no result shown.

SMILES	Mtb MenB inh	AID504770	MbtI inh	Polio RdRp inh
CCOc1ccc(C(=S)N(C)C)cc1	-15.9	0.7	78.5*	100.0
COc1ccccc1C(=O)CN1CCCCC1C (stereo not drawn)	-20.6	0.5	-2.4	107.0
Cc1ccc(CN2N=NC3C(=O)NC(=O)C32)cc1 (stereo not drawn)	10.6	-1.45	-5.0	102.0
CC12C=CC(CO)(O1)C1C(=O)N(c3ccc(Br)cc3)C(=O)C12 (stereo not drawn)	-16.8	1.4	101.2*	104.0
CCN1CCCC1CNc1cc(C)c2ccc(C)cc2n1 (stereo not drawn)	-19.7	-1.2	4.3	88.0*
CCOC(=O)CSc1nc(-c2ccccc2)ns1	-2.1	-0.05	52.0*	93.0
CCOC(=O)c1cc2c(=O)n3ccccc3nc2n(CCOC)c1=NC(=O)C(C)(C)Oc1ccc(Cl)cc1	x	x	x	105.0
O=C(O)Cn1cc(C=C2C(=O)NC(=S)NC2=O)c2ccccc21	-55.2	0	100.2*	102.0
O=c1c2c(nc3n1CCC3)sc1c(O)c(Br)ccc12	37.9*	1.05	10.4	100.0
CCc1ccc(C=C2C(=O)N(C)C(=S)N(C)C2=O)cc1	-73.5	0.2	98.7*	98.0
Cc1ccc(C(=O)N2CCN(c3ncnc4c3cnn4-c3ccccc3)CC2)cc1	-14.2	-4.2*	-13.4	99.0
CC(C)CCNC(=O)Nc1cn(C)c(=O)c2ccccc12	-24.7	-0.45	-22.3	100.0
CNc1ccccc1C(=O)OCC(=O)c1ccccc1	-15.9	-3.25*	-17.1	102.0
O=C(Nc1sc2c(c1C(=O)O)CCCC2)c1ccc(Br)cc1	-20.4	-1.35	x	85.0*
C/C(=N\OCC(=O)NC1CCCc2ccccc21)c1cc2ccccc2o1 (stereo not drawn)	-26.2	-0.85	6.5	96.0
CCOC(=O)c1cccc(NC(=O)NCc2ccc3c(c2)CCN3C(=O)c2ccccc2)c1	x	x	x	111.0
Cc1ccc(CC(C#N)Sc2nnc(C)n2Cc2ccccc2)cc1 (stereo not drawn)	-6.3	0.2	-1.6	107.0
c1ccc(-c2nn3c(-c4ccccc4)nnc3s2)cc1	-2.8	0.5	19.1	101.0
O=C(CCCn1sc2ccccc2c1=O)Nc1ccccc1F	-0.4	-1.15	-5.4	101.0
O=C(OCCN1C(=O)c2ccccc2C1=O)c1ccc(-n2cnnn2)cc1	-10.8	0.15	-3.1	104.0
Cc1snnc1C(=O)Oc1ccccc1-c1nnco1	9.8	0.6	-60.9	78.0*
CCOC(=O)NC(=S)Nc1ccc(OC)cc1	-7.1	-0.35	-4.8	100.0
CO[C@@H]1[C@@H](OC(N)=O)[C@@H](O)[C@H](Oc2ccc3c(O)c(NC(=O)c4ccc(O)c(CC=C(C)C)c4)c(=O)oc3c2C)OC1(C)C	2.1	0.3	4.2	99.0
CCC(C)n1c(=O)[nH]c2c1c(=O)n(C)c(=O)n2C (stereo not drawn)	x	-0.95	-3.8	x
Cc1ccc(Cl)cc1N1CCN(C(CC(=O)O)C(=O)c2ccc(F)cc2)CC1 (stereo not drawn)	30.7*	-0.05	7.4	70.0*
SMILES	Mtb MenB inh	AID504770	MbtI inh	Polio RdRp inh
CCOCCCNC(=O)CCC(=O)NNc1nc2ccccc2c2nc(C)nn12	x	x	x	36.0*
CCN(CC)C(=O)c1cc(-c2ccccc2)on1	33.8*	0	7.2	102.0
CC1CC(OCC(O)CN)CC(C)(C)C1 (stereo not drawn)	-0.9	-2.15*	-2.2	104.0
CC(=O)c1ccc(NC(=O)CSc2nnc(NC(=O)NC3CCCCC3)s2)cc1	x	x	x	109.0
CCOc1cc2c(cc1OCC)C1C(C(=O)NCCC(C)C)c3ccccc3C(=O)N1CC2 (stereo not drawn)	-12.0	-2.9*	12.8	102.0
COC(=O)/C=C1/OC(c2ccc(Cl)cc2)=CC1=O	-57.9	-0.75	100.2*	108.0
COC(=O)c1nn(-c2ccc(OC)cc2)c(=O)c2c(N)sc(C)c12	-54.6	1.05	77.1*	83.0*
CCNC(=S)NCc1ccc2c(c1)OCO2	-26.3	-1.4	-9.2	106.0
CCC(CC)NC(=O)COc1ccc(Cl)cc1Cl	x	0.15	-4.3	101.0
CC12C=CC(O1)C1C(=O)N(c3ccccc3Cl)C(=O)C12 (stereo not drawn)	x	1.8	66.2*	103.0
O=C1CC(CSc2ccc(Cl)cc2)=NN1c1nc2ccccc2s1	-49.6	0.4	-6.0	103.0
CCc1ccc(NC(=O)Nc2cn(C)c(=O)c3ccccc23)cc1	x	x	x	70.0*
O=c1c2ccc(C(F)(F)F)cc2nc2n1CCC2	-2.5	-0.9	-6.8	97.0
O=C1c2cccc3c(N4CCCCC4)ccc(c23)C(=O)N1c1ccccn1	36.4*	-0.25	-1.6	78.0
CCOC(=O)NC1CCS(=O)(=O)C1 (stereo not drawn)	-14.2	0.25	-3.2	100.0
CCO/C=N/c1c(C#N)c(CC#N)nn1-c1ccccc1	-2.5	-1.2	-33.6	100.0
CN1CCN(CCCNC(=O)c2cnn(-c3ccc(F)cc3)c2-n2cccc2)CC1	x	x	x	110.0
O=Nc1c(O)[nH]c2cc3c(cc12)OCCO3	-11.9	-0.35	10.6	86.0*
O=C(NCCCN1CCCC1)c1cc2cc3ccc(Cl)cc3nc2o1	x	0.75	x	x
O=C(N/N=C/c1ccc(O)cc1)Nc1cccc2nsnc12	37.1*	1.75	6.0	103.0
O=C(Cn1cnc2onc(-c3ccc(Cl)cc3)c2c1=O)NCCCN1CCCC1	0.7	-0.45	-1.6	101.0
CCN(CC)c1ccc(NC(=S)Nc2ccc(S(N)(=O)=O)cc2)cc1	-18.6	-0.25	62.6*	102.0
NC(=O)NC(=O)CSc1nnc(C2CC2)n1N	-13.5	-0.4	-5.5	100.0
O=S(=O)(CCc1ccccc1)c1ccccc1	26.2*	1.05	-2.5	100.0
COc1ccc(/C=C2\SC(=O)NC2=S)cc1OC	-64.9	1.5	63.6*	90.0
SMILES	Mtb MenB inh	AID504770	MbtI inh	Polio RdRp inh
Cc1ccc(C2NCCS2)cc1 (stereo not drawn)	-85.3	-0.8	9.7	103.0
O=C(CCCN1C(=O)c2ccccc2C1=O)NC1=NCCS1	-17.2	-0.5	1.6	100.0
Cc1ccc(N=C2NN=C(c3ccccc3)C(C(=O)Nc3ccc4c(c3)OCO4)S2)cc1 (stereo not drawn)	-7.1	1.05	39.4	85.0*
CCS(=O)(=O)c1ncc(Cl)c(C(=O)Nc2ccc(Cl)cc2)n1	-14.0	-0.85	62.9*	103.0
O=C(NCCc1cn2c(n1)SCC2)NC1CCCCC1	-4.7	0.75	-0.2	99.0
COc1cc2c(=O)c(C(=O)c3ccc(C)c(C)c3)cn(Cc3ccc(F)cc3)c2cc1OC	x	x	x	108.0
O=C(N/N=C1\C/C(=N\NC(=O)c2ccncc2)c2ccccc21)c1ccncc1	-205.7	-2.3	-34.5	87.0*
O=S(=O)(NCc1csc(-c2cccs2)n1)c1ccccc1	x	0	x	x
CCN(CC)c1ccc(NC(=S)NC(C)C)cc1	-9.6	0.55	28.6	100.0
CCCCN(C)C(=O)Cn1cc2c(n1)CCCCC2	4.8	0.15	-6.7	104.0
CCNS(=O)(=O)c1ccc(S(=O)(=O)N(Cc2ccccn2)C2CCCCC2)cc1	-23.8	-0.6	-13.4	105.0
O=C1OC2C(C(=O)O)Sc3c(sc(=O)n3-c3ccccc3)C2c2cc(Br)ccc21 (stereo not drawn)	39.3*	-1.95	-7.3	100.0
Cc1cnc2c(c1)N1CCC2CC1	39.3*	2.15	1.6	102.0
O=C(Cn1cnc2ccccc21)Nc1ccccc1	-16.2	-1.2	-20.2	102.0
COC1=CC(=O)C(C)=CC1=O	x	-3.15*	x	x
CCc1ccc(S(=O)(=O)c2nnn3c2nc(NCc2cccc(OC)c2)c2cc(Cl)ccc23)cc1	x	x	x	89.0*
